The values that follow come from ChEMBL document CHEMBL4513141, “CO-ADD screening of NIH (USA) - Clinical Collection” (2021).

Entries with a potency or affinity are not part of this list.

The test concerns Cryptococcus neoformans. To be noted: Concentration 20 uM; ASSAY_TEST Inhibition of Fungal Growth; detection method Resazurin; Absorption (OD600-OD570); plate type 384well; NBS; CORNING #3640. On the technique in general: Resazurin is reduced to fluorescent resorufin, in cell work by metabolically active cells.
On to `COC(=O)C1=C(C)NC(C)=C(C(=O)O[C@@H]2CCCN(Cc3ccccc3)C2)[C@@H]1c1cccc([N+](=O)[O-])c1.Cl`, for which the Inhibition (in general, the change of the read-out against control, counted positive when it falls) was -18.39%. To `COc1ccccc1N1CCN(CC(O)COc2cccc3ccccc23)CC1` (stereo not given) [NAFTOPIDIL] belongs 1.21%. To `Cl.O.O=C1N(c2ccccc2)c2ccccc2C1(Cc1ccncc1)Cc1ccncc1` belongs -6.67%. To `COc1cc(C[C@@H](CO)[C@H](CO)Cc2ccc(O)c(OC)c2)ccc1O` [(+)-SECOISOLARICIRESINOL] belongs 1.62%; to `CC(C)(C(=O)c1cccnc1)c1cccnc1` [METYRAPONE], -9.27%; to `N#Cc1ccc(C(c2ccc(C#N)cc2)n2cncn2)cc1` [LETROZOLE], -8.63%. As to `COc1ccc(C(=O)NCc2ccc(OCCN(C)C)cc2)cc1OC.Cl`, the Inhibition is reported as -2.57%. Consider `CN1CCC(=C2c3ccccc3C=Cc3ccccc32)CC1.Cl` [CYPROHEPTADINE HYDROCHLORIDE], for which the Inhibition is recorded as -5.58%. Turning to `CC(Cc1ccccc1)(NC(=O)CN)c1ccccc1.Cl` (stereo not given) [REMACEMIDE HYDROCHLORIDE], the Inhibition is reported as -7.79%. Regarding `CC(=O)C1(O)CCC2C3CC(C)C4=CC(=O)C=CC4(C)C3(F)C(O)CC21C` (stereo not given), the Inhibition is reported as -3.1%. Take `CC1(C)C[C@@H]1C(=O)N/C(=C\CCCCSC[C@H](N)C(=O)O)C(=O)[O-].[Na+]` [CILASTATIN SODIUM]: the Inhibition was -1.08%.

With `CCOC(=O)[C@H](CCc1ccccc1)N[C@H]1CCc2ccccc2N(CC(=O)O)C1=O.Cl` [BENAZEPRIL HYDROCHLORIDE], the Inhibition was 0.84%. For the compound `COc1cc(C)c(/C=C/C(C)=C/C=C/C(C)=C/C(=O)O)c(C)c1C` [ACITRETIN], the Inhibition is given as -7.56%. For the compound `COc1cc(N)c(Cl)cc1C(=O)N[C@@H]1CCN(CCCOc2ccc(F)cc2)C[C@@H]1OC.O` [(R,S)-CISAPRIDE MONOHYDRATE], the Inhibition is recorded as 3.24%.

Regarding `Cl.O.O=C(c1ccc(F)cc1)C1CCN(CCn2c(=S)[nH]c3ccccc3c2=O)CC1`, the Inhibition was 0.24%. Turning to `COC1=CC(=O)C[C@@H](C)[C@]12Oc1c(Cl)c(OC)cc(OC)c1C2=O` [GRISEOFULVIN], the Inhibition was -0.94%. For `Cc1onc(-c2ccccc2)c1-c1ccc(S(N)(=O)=O)cc1` [VALDECOXIB], the Inhibition stood at 0.76%. Take `Cl.Nc1c2c(nc3ccccc13)CCCC2` [TACRINE HYDROCHLORIDE]: the Inhibition is -5.28%.

Regarding `O=c1c(-c2ccccc2)c1-c1ccccc1` [DIPHENCYPRONE], the Inhibition stood at 10.54%.

`CC(=O)[C@@]1(O)CC[C@H]2[C@@H]3C[C@H](C)C4=CC(=O)CC[C@]4(C)[C@H]3CC[C@@]21C`: the Inhibition was -0.94%. In the case of `CCCN[C@H]1CCc2nc(N)sc2C1` [PRAMIPEXOLE], the Inhibition is -0.71%. Regarding `CN1CCc2cc(Cl)c(O)cc2[C@@H](c2ccccc2)C1.Cl`, the Inhibition is -7.18%. On to `O=C(O)COCCN1CCN(C(c2ccccc2)c2ccc(Cl)cc2)CC1` (stereo not given) [CETIRIZINE], for which the Inhibition is recorded as -6.19%. As to `CC(=O)NS(=O)(=O)c1ccc(N)cc1` [SULFACETAMIDE], the Inhibition worked out at 0.24%. For the compound `Nc1c2c(nc3c1CCC3)CCCC2` [IPIDACRINE], the Inhibition is -0.69%. For the compound `O=C([O-])c1cc(=O)c2c(OCC(O)COc3cccc4oc(C(=O)[O-])cc(=O)c34)cccc2o1.[Na+].[Na+]` [CROMOLYN SODIUM], the Inhibition was 0.69%.

As for `CN1CCN(CC/C=C2/c3ccccc3Sc3ccc(S(=O)(=O)N(C)C)cc32)CC1` [THIOTHIXENE], the Inhibition is given as -5.03%.

Regarding `CC1Cc2ccccc2N1NC(=O)c1ccc(Cl)c(S(N)(=O)=O)c1` (stereo not given) [INDAPAMIDE], the Inhibition is on record as -0.18%. Take `Cc1cn([C@H]2C=C[C@@H](CO)O2)c(=O)[nH]c1=O` [STAVUDINE]: the Inhibition came to 0.51%. Take `CCOC(=O)C1=C(C)NC(C)=C(C(=O)OC)C1c1cccc(Cl)c1Cl` (stereo not given) [FELODIPINE]: the Inhibition was -9.45%. For `Cc1nc2n(c(=O)c1CCN1CCC(c3noc4cc(F)ccc34)CC1)CCCC2` [RISPERIDONE], the Inhibition is given as -0.58%. To `CC(C[N+](C)(C)C)OC(N)=O.[Cl-]` (stereo not given) [BETHANECHOL CHLORIDE] belongs 0.14%; to `NC(=O)N1c2ccccc2CC(=O)c2ccccc21` [OXCARBAZEPINE], -4.73%; to `NC(CO)(CO)CO.O=C(c1ccccc1)c1ccc2n1CCC2C(=O)O` (stereo not given) [KETOROLAC TROMETHAMINE], -4.39%. Turning to `CCC(CO)NCCNC(CC)CO` (stereo not given), the Inhibition is reported as -1.69%.
